HEK293 tox: cytotoxic compounds in HEK 293 cells | HEK 293 viability, ATP luminescence (CellTiter-Glo), 48-72 h | Potency, µM (highest dose often 115 µM), for the others: at the top dose activity change, negative = cytotoxicity, most hits filed as inhibitors | actives 6.6% (n = 94,000); further: nearly all actives have a fitted effect of over 60% in size
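250 HEK 293 cells/well; compound by pintool; incubated 48 or 72 hr at 37 degree Celsius; CellTiter-Glo added, 10 min RT, luminescence imaged.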
Luciferase inh: inhibitors of firefly (Photinus pyralis) luciferase | purified P. pyralis luciferase, luminescence, biochemical | P08659 | actives 2.5% (n = 76,000) | Potency, µM (highest dose often 115 µM), most hits filed as inhibitors; further: nearly all actives have a fitted effect of over 65% in size
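Purified 10nM P. pyralis luciferase with 10uM D-luciferin and 10uM ATP in 50mM Tris acetate pH 7.5, 10mM Mg acetate, 0.01% Tween-20, 0.05% BSA. qHTS titration; luminescence read by CCD imager.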
NPR1 antag: human Npr1 receptor antagonism; AID 1347048; Potency, µM (top dose mostly 46.3 µM), for inactives: top-dose activity change, negative = inhibition, usual class: inhibitors; actives 1.6% (n = 76,000); HEK293 hNpr1 GloSensor cGMP, ANP-stimulated luminescence; P16066; calls by dose curve; further: nearly all actives have a fitted effect of over 60% in size
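Compound pre-incubated 30 min at room temperature on GloSensor-loaded HEK293 cells stably carrying hNpr1 and the pGS-40F cGMP biosensor. Stimulation uses hNppA at 0.1 nM final; luminescence is taken at baseline and 20 min post-agonist.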
GPT2 inh: GPT2 alanine aminotransferase inhibition | Recombinant GPT2, coupled pyruvate oxidase/HRP Amplex Red fluorescence | Potency, µM (titrated, usually from 57.7 µM), inactives show top-dose activity change, negative = inhibition, usual class: inhibitors | actives 0.25% (n = 100,000) | AID 1671188; further: nearly all actives have a fitted effect of over 60% in size
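Recombinant GPT2 (10ng/uL) with 250uM a-KG and 2mM L-alanine, 30 min at room temperature, in HEPES pH 7.5 buffer. Pyruvate detected by pyruvate oxidase/HRP/Amplex Red fluorescence after 30 min in the dark; AOA (50uM) as positive control.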
NIH3T3 tox: NIH 3T3 cell cytotoxicity; NIH 3T3 viability, CellTiter-Glo ATP luminescence, 48-72 h; Potency, µM (doses to about 96.7 µM), without a hit: at the top dose activity change, negative = cytotoxicity, hits mostly inhibitors; actives 4.3% (n = 94,000); further: nearly all actives have a fitted effect of over 55% in size
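ATP-dependent luminescence (CellTiter-Glo) served as the viability signal for NIH 3T3 cells treated with compound for 48 or 72 hr at 37 °C.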
Active calls of the source: *; i = inactive; ? = inconclusive; . = not tested or not shown; [ ] = dose if it differs, or a comment. Compounds with a hit are over-represented: about 10% of the library has one in this group of screens. Unless noted, the call rests on the fitted dose curve; in most records, active means well fitted curve in the direction sought with a large enough effect; inconclusive means small, poorly fitted or top-dose-only effect, or another doubt; inactive means no such curve, though single readings can be large; an effect the other way counts as inactive or inconclusive. On the % scale 0 is the no-effect control and ±100 the full control effect; potency means the concentration at half of the fitted maximal effect.

SMILES	HEK293 tox	Luciferase inh	NPR1 antag	GPT2 inh	NIH3T3 tox
COc1ccc(C(=O)N[C@H]2C[C@H]3C(=O)Nc4ccc(-c5cccs5)cc4C(=O)N3C2)cc1	?	i	-21.9%	4.4%	-21.9%
CSc1ccc(-c2cccc(C(=O)NCC(=O)NCc3cccnc3)c2)cc1	22.4µM*	.	.	i	?
COc1ccc(F)cc1-c1cccc(C(=O)NCC(=O)NCc2ccc(C(F)(F)F)cc2)c1	39.8µM*	.	.	.	39.8µM*
COc1ccc(C(=O)NC2CCCc3c2[nH]c2ccccc32)cc1OC (centres undefined)	44.7µM*	i	-11.9%	-20.0%	?
COc1ccc(-c2cnc([C@@H]3COCCN3Cc3cccc(C#N)c3)[nH]2)cc1	?	i	-1.3%[70.6 µM]	-10.8%[88.5 µM]	-18.2%[138 µM]
CCOC(=O)C1=C(C)N=C2SC=C(CC(=O)Nc3cccc(OC)c3)N2C1c1cccc(OC)c1 (centres undefined)	?	i	-23.6%	i	?
CN1C(=O)c2cccn2CC1CNC(=O)CCc1nc2ccccc2s1 (centres undefined)	0.0%	i	-9.4%	-2.4%	-9.0%
O=C(Nc1cccc(C(F)(F)F)c1)c1nc2c(o1)CCN(CC1CC1)CC2	?	i	-0.3%[70.6 µM]	-18.5%[88.5 µM]	?
Cc1ccc(C)c(Cn2c(-c3ccc(Cl)cc3)nc(C)c(CCO)c2=O)c1	?	i	3.6%	i	?
CSc1ccc(-c2cccc(CN3CCC(NC(=O)Nc4ccccc4F)CC3)c2)cc1	17.8µM*	.	.	.	12.6µM*
COc1cc(F)ccc1-c1nccc2c(=O)cc(N3CCOCC3)oc12	-6.4%[172 µM]	i	1.6%[70.6 µM]	-0.3%[88.5 µM]	44.7µM*
COc1ccc2c(c1)c(CN1CCC(F)(C(=O)NCc3ccccc3)CC1)cn2C	?	.	.	2.4%	?
Cc1ccc(Nc2ccnc(N3CCCN([S+](=O)([O-])c4ccc(C)cc4)C3)n2)cc1	?	.	.	-2.5%	?
FC(F)(F)C1CN(c2ccc3cc(Cl)ccc3n2)CCO1 (centres undefined)	?	25.1µM*	5.2%	-23.6%	?
CNC(=O)[C@H]1C[C@H](Oc2ccccc2)CN1C(=O)NCc1ccc(OC)cc1	3.3%	i	-2.6%	2.7%	i
COCCC(=O)NCCC1CCN(C(=O)Nc2ccc(C)cc2)CC1	15.7%	?	2.9%	i	i
CC1(C(=O)NCc2cccnc2)CCCc2cnc(Nc3ccccc3F)nc21 (centres undefined)	?	i	2.4%[70.6 µM]	?	?
CC1(C(=O)NCc2cnccn2)CCc2cnc(NCc3ccccc3)nc21 (centres undefined)	-3.7%[172 µM]	i	1.3%[70.6 µM]	2.6%[88.5 µM]	50.1µM*
Cc1nnc2ccc(NCc3ccc(F)cc3)nn12	?	?	?	3.0%	?
O=C(c1ccc2nc[nH]c2c1)N1CCCN(c2cc(-c3ccc(Cl)cc3)[nH]n2)CC1	-13.5%	i	-1.8%	2.3%	-9.6%
O=C(C1CCOC1)N1CC(Oc2ccc(-c3nc(-c4ccccc4)no3)cc2)C1 (centres undefined)	?	14.1µM*	3.16µM*	4.0%	?
CCOc1ccccc1NC(=O)CC1CCCN(c2cnn(CC3CC3)c(=O)c2)C1 (centres undefined)	?	i	0.0%	-2.2%	35.5µM*
O=C1COc2ccc(-c3cn[nH]c3)nc2CN1Cc1ccccc1	?	i	-7.6%[70.6 µM]	i	28.2µM*
CC(C)C[C@@H]1N[C@H](C(=O)NCc2ccco2)Cc2cn(Cc3nccn3C)c3cccc1c23	31.6µM*	i	-13.2%	-1.7%	?
Cc1ccc(-c2noc([C@@H]3C[C@@H](O)CN3Cc3ccccc3O)n2)cc1F	?	50.1µM*	1.4%[70.6 µM]	-1.6%[88.5 µM]	44.7µM*
Cc1ccc(-c2c(C(=O)NCCc3ccc(Cl)cc3)nc3sccn23)cc1	35.5µM*	.	.	0.8%	?
O=c1cc(N2CCOCC2)oc2c(-c3ccc(F)c(Cl)c3)nccc12	-11.6%[172 µM]	i	4.2%[70.6 µM]	3.3%[88.5 µM]	17.8µM*
CCn1c(C2CCCN(C(=O)C(C)C)C2)nn(C)c1=O (centres undefined)	4.0%	i	-2.6%	-1.0%	2.5%

High-throughput results deposited in PubChem by National Center for Advancing Translational Sciences (NCATS).
